SMILES strings stand for the structures. Values without a mark were called inactive. Calls of active or inactive are those of the source.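 The calls were made as follows: active = inhibition above about 23% in any of six single-dose repeats (limit read from the data); inactive = the rest.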

The target of this assay is Intestinal-type alkaline phosphatase (Homo sapiens) (UniProt P09923). The assay is described as follows: human IAP inhibitors, confirmation, biochemical, luminescence, single concentration, uHTS hits (AID 434927).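 Also: plate controls were DMSO wells with enzyme for no effect and wells lacking enzyme for full effect.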 The settings on record: purified human IAP, CDP-Star luminescence, 30 min; at 8.3 µM; stronger effect = higher value.
Sequence of Intestinal-type alkaline phosphatase (Homo sapiens) (P09923 whole entry, looked up): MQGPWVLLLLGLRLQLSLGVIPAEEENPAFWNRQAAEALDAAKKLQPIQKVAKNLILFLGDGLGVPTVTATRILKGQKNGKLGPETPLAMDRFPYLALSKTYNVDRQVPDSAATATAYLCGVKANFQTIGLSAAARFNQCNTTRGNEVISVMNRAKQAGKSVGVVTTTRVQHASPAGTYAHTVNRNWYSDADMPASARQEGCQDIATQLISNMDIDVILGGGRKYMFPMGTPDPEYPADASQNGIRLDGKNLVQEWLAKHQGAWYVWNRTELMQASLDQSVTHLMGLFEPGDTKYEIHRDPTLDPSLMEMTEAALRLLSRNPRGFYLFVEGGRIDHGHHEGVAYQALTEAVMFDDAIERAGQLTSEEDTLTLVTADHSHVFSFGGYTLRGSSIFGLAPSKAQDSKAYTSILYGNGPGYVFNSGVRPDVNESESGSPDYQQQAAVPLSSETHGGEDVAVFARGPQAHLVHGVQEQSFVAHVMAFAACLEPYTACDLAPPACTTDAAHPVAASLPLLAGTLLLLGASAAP

For orientation: inhibition means the change of the read-out against control, counted positive when it falls. As for `Cc1ccc(Cl)cc1NC(=O)C(=O)N/N=C/c1ccc2c(c1)OCO2`, the inhibition is 40.1% (active).

With `COc1ccc(NC(=O)CCN2CCN(S(=O)(=O)c3cc(Cl)ccc3OC)CC2)cc1`, the inhibition was 35.6% (active).

In the case of `CN(C)c1ccc(N=Nc2ccccc2Br)cc1`, the inhibition is -104%.

For `COc1ccc(C2=Nc3cc(C)ccc3OC2)cc1`, the inhibition is 58.3% (active).

As for `Cc1ccc(NC(=O)NNC(=O)c2cc3ccccc3cc2O)cc1`, the inhibition was -69.5%.

As to `O=C(NNc1ncnc2c1cnn2-c1ccc(F)cc1)c1ccco1`, the inhibition was -47.2%.

With `Cc1ccc2c(c1)nnc1nnc(SCC(=O)O)n12`, the inhibition was 33.9% (active).

Turning to `CC(C)(C)NC(=O)C(=O)NNC(=O)COc1ccccc1`, the inhibition is 39% (active).

In the case of `CC1=NN(Cc2ccccc2)C(=O)/C1=C\c1ccc(N(C)C)cc1`, the inhibition is 65.6% (active).

As to `CCN(CC)c1ccc(/C=N/NC(=O)c2nnn(-c3nonc3N)c2C(C)C)c(O)c1`, the inhibition is 32.4% (active).

Take `Cc1cc2cc3c(cc2nc1SCC(=O)Nc1nc(C)c(C)s1)OCO3`: the inhibition was 43.9% (active).

For `Cc1cc(OCC(=O)Nc2ncn[nH]2)ccc1Cl`, the inhibition is -87%.

For `C/C(=N/Nc1ccccc1[N+](=O)[O-])c1ccc([N+](=O)[O-])cc1`, the inhibition is -233%.

As to `Cc1[nH]n(-c2nc(-c3ccccc3F)cc(=O)[nH]2)c(=O)c1CCO`, the inhibition is -39.7%.

For the compound `CCC1CCCCN1C1Sc2ccc(C(=O)OC)cc2NC1=O` (configuration not stated), the inhibition was -69.1%.

For the compound `O=C(N/N=C/c1ccc2cccnc2c1)c1nc2ccccc2c(=O)[nH]1`, the inhibition was -193%.

`COc1cc(/C=C2\SC(=S)N(N(C)c3ccccc3)C2=O)ccc1O`: the inhibition is 60.4% (active).
